In publication PMC5540273 (PLoS ONE, 2017):

What was measured:
Settings in all cases: concentration: 1 μM, replicates: in singlicate; n = 1
[1] = system: T1, RSK4(Kin.Dom.1-N-terminal)
T1 construct: gene RPS6KA6

[2] = system: T2, RSK4(Kin.Dom.2-C-terminal)
T2 construct: gene RPS6KA6

S6K1 = system: S6K1
SBK1 = system: SBK1
SGK2 = system: SGK2
SGK3 = system: SGK3
SGK = system: SGK
SIK2 = system: SIK2
SIK = system: SIK
SLK = system: SLK
SNARK = system: T3, SNARK
T3 construct: gene NUAK2

SNRK = system: SNRK
SRC = system: SRC
SRMS = system: SRMS
SRPK1 = system: SRPK1
SRPK2 = system: SRPK2
SRPK3 = system: SRPK3
STK16 = system: STK16
STK33 = system: STK33
STK35 = system: STK35
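Further: KINOMEscan kinase panel screen.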

Row | SMILES | %Inh [1] [%] | %Inh [2] [%] | %Inh (S6K1) [%] | %Inh (SBK1) [%] | %Inh (SGK2) [%] | %Inh (SGK3) [%] | %Inh (SGK) [%] | %Inh (SIK2) [%] | %Inh (SIK) [%] | %Inh (SLK) [%] | %Inh (SNARK) [%] | %Inh (SNRK) [%] | %Inh (SRC) [%] | %Inh (SRMS) [%] | %Inh (SRPK1) [%] | %Inh (SRPK2) [%] | %Inh (SRPK3) [%] | %Inh (STK16) [%] | %Inh (STK33) [%] | %Inh (STK35) [%]
1 | COC(=O)Nc1nc2cc(Oc3ccc(NC(=O)Nc4cc(C(F)(F)F)ccc4F)cn3)ccc2[nH]1.Cl.Cl [GW681170] | 0 | 0 | 12 | 0 | 1 | 6 | 12 | 0 | 0 | 36 | 14 | 0 | 29 | 0 | 25 | 8 | 0 | 17 | 55 | 0
2 | Cl.Cl.NCC(NCc1ccc(-c2ccnc3[nH]ccc23)s1)c1ccccc1 (stereo not shown) [GSK1321565] | 55 | 26 | 53 | 57 | 0 | 43 | 55 | 0 | 5 | 74 | 93.5 | 0 | 0 | 0 | 68 | 83 | 77 | 49 | 76 | 0
3 | Cl.c1ccc(-c2ccc3c(Nc4ccc5[nH]ccc5c4)ccnc3c2)nc1 [GW440138] | 0 | 34 | 0 | 0 | 0 | 6 | 0 | 0 | 0 | 84 | 4 | 0 | 60 | 0 | 38 | 22 | 0 | 0 | 0 | 0
4 | O=C(Nc1cccc(-c2nn3ccccc3c2-c2ccnc(Nc3cccc(F)c3)n2)c1)c1c(F)ccc(F)c1Cl [GSK357952] | 4 | 0 | 2 | 12 | 0 | 2 | 10 | 16 | 34 | 91.2 | 4 | 17 | 45 | 28 | 45 | 0 | 0 | 0 | 10 | 27
5 | O=C(Nc1cccc(Oc2ccc3nc(NC(=O)C4CC4)cn3n2)c1)c1ccccc1C(F)(F)F | 0 | 0 | 0 | 0 | 7 | 0 | 0 | 28 | 1 | 32 | 0 | 0 | 5 | 0 | 59 | 14 | 48 | 17 | 0 | 3
6 | COc1cc2c(cc1OCCN1CCNCC1)ncc1c3ccc(C#N)cc3[nH]c21 | 73 | 7 | 52 | 63 | 46 | 34 | 67 | 79 | 18 | 23 | 94.6 | 12 | 0 | 19 | 36 | 0 | 42 | 9 | 19 | 0
7 | O=c1[nH]cc(-c2ccc(N3CCOCC3)cc2)c2sc(-c3cn[nH]c3)cc12 [GSK2276055] | 0 | 18 | 0 | 0 | 0 | 13 | 0 | 0 | 0 | 0 | 15 | 0 | 0 | 8 | 17 | 0 | 0 | 35 | 0 | 0
8 | CCn1c(-c2nonc2N)nc2c(C#CC(C)(C)O)nc(OC[C@H](N)c3ccccc3)cc21 [GSK943949] | 0 | 0 | 4 | 0 | 18 | 0 | 6 | 0 | 2 | 6 | 92.8 | 0 | 1 | 4 | 41 | 0 | 24 | 9 | 0 | 0
9 | Fc1ccc(-c2ncn(C3CCNCC3)c2-c2ccnc(Oc3ccc(-c4ccccc4)cc3)n2)cc1 [SB-245391] | 18 | 9 | 11 | 52 | 18 | 12 | 12 | 4 | 12 | 0 | 16 | 23 | 11 | 3 | 5 | 0 | 5 | 14 | 21 | 0
10 | NCCCC(NC(=O)c1cc(Br)c(-c2ccnc3[nH]ccc23)s1)c1ccccc1.O=C(O)C(F)(F)F.O=C(O)C(F)(F)F (stereo not shown) [GSK1287544] | 8 | 0 | 58 | 44 | 65 | 52 | 54 | 0 | 19 | 14 | 88 | 6 | 0 | 0 | 70 | 12 | 57 | 60 | 91.5 | 0
11 | Oc1cc(Nc2ccnc3cc(I)ccc23)ccc1F [GW552771] | 7 | 87 | 35 | 8 | 2 | 1 | 19 | 57 | 29 | 16 | 0 | 0 | 67 | 0 | 21 | 0 | 9 | 0 | 0 | 5
12 | Cl.c1ccc(-c2ccc3c(Nc4ccc5[nH]ncc5c4)ccnc3c2)nc1 [GW440137] | 0 | 0 | 0 | 0 | 0 | 21 | 58 | 0 | 0 | 31 | 20 | 0 | 33 | 0 | 31 | 0 | 0 | 30 | 0 | 0
13 | CC(=O)Nc1nc2cnc(Nc3cc(NC(=O)c4cccc(C5(C#N)CC5)c4Cl)ccc3C)nc2s1 | 0 | 18 | 14 | 0 | 0 | 0 | 0 | 6 | 29 | 23 | 0 | 0 | 45 | 0 | 39 | 5 | 0 | 11 | 0 | 0
14 | Cc1ccc(S(=O)(=O)Nc2ccc(Nc3nccc(Nc4cccc5[nH]ncc45)n3)cc2)cc1 [GSK581271] | 0 | 0 | 14 | 26 | 9 | 0 | 0 | 67 | 36 | 0 | 0 | 0 | 64 | 0 | 51 | 5 | 9 | 43 | 0 | 55
15 | Cc1ccc(C)c(NC(=O)NC2CCN(c3ccnc(Nc4ccc(F)cc4)n3)C2)c1 (stereo not shown) [GSK1379720] | 0 | 6 | 8 | 1 | 2 | 0 | 0 | 0 | 0 | 0 | 0 | 0 | 0 | 0 | 24 | 49 | 0 | 0 | 0 | 0
16 | Nc1n[nH]c2cnc(-c3ccccc3)cc12 [SB-642124] | 19 | 15 | 10 | 22 | 31 | 74 | 74 | 2 | 0 | 0 | 60 | 0 | 0 | 0 | 22 | 3 | 24 | 45 | 31 | 0
17 | Cl.Cl.NCC(NC(=O)c1cc(-c2ccccc2)c(-c2ccnc3[nH]ccc23)s1)c1ccccc1 (stereo not shown) [GSK1321561] | 0 | 0 | 6 | 11 | 27 | 15 | 0 | 0 | 11 | 31 | 50 | 0 | 69 | 0 | 53 | 0 | 0 | 3 | 100 | 0
